High-throughput results deposited in PubChem BioAssay by several laboratories.
UBC13 inh: inhibitors of human UBC13 polyubiquitin chain formation; TR-FRET; inhibition, % at 20 µM; actives 0.47% (n = 330,000); AID 485273; in the data active = inhibition above about 45%, passing the limit was not always enough
Target sequence (P61088 whole entry, looked up): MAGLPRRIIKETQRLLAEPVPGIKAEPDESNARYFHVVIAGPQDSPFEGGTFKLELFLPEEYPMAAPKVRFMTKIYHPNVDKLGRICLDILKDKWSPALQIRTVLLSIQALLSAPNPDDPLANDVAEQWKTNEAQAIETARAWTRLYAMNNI
MEKK2 mut-MEK5: signal of MEK5 binding to mutant human MEKK2 PB1 domain. AID 1530. percent response, % at 10 µM. actives 0.35% (n = 290,000). bead flow cytometry, Alexa488-MEK5 binding to MEKK2 mutant; in the data active = percent response above about 24%, passing the limit was not always enough
MEKK3 PB1 HTS: raises or lowers MEK5 binding to the human MEKK3 PB1 domain; Q99759; bead-based flow cytometry, Alexa488-MEK5 binding to MEKK3; actives lie on both sides; 0 = blocked by unlabeled MEK5, 100 = vehicle; binding response (% of control), % at 10 µM; actives 1.4% (n = 290,000);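 active = binding response more than 3 SD above or below the average of its plate-row segment, actives on both sides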;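 also: Alexa488 bead fluorescence after subtracting the streptavidin-only scavenger bead signal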
MEKK2wt PB1 HTS: raises or lowers MEK5 binding to wildtype human MEKK2 PB1 domain; binding response (% of control), % at 10 µM; actives 1.1% (n = 290,000); AID 1531; bead flow cytometry, Alexa488-MEK5 binding to MEKK2 WT; actives lie on both sides; in the data active = binding response below about 67% or above about 130%
MEKK2wt confirm: raises or lowers MEK5 binding to wildtype human MEKK2, retest; shares compounds with MEKK3 PB1 HTS; actives 2.4% (n = 5,900); bead flow cytometry, Alexa488-MEK5 binding to MEKK2 WT; actives lie on both sides; AID 1892; binding response (% of control), % at 10 µM; in the data active = binding response below about 16% or above about 210%; inactive = in between
MEKK2mut confirm: signal of MEK5 binding to mutant human MEKK2, retest; bead flow cytometry, Alexa488-MEK5 binding to MEKK2 mutant; actives 2% (n = 5,900); shares compounds with MEKK3 PB1 HTS; AID 1893; percent response, % at 10 µM; in the data active = percent response mostly above about 71%, no sharp cut-off; inactive = mostly below about 38%;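 also: higher means compound restores mutant binding toward wildtype level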
MEKK3 confirm: MEKK3-MEK5 PB1 inhibition, single concentration confirmation; bead flow cytometry, Alexa488-MEK5 binding to MEKK3; active compounds read low; AID 1894; shares compounds with MEKK3 PB1 HTS; actives 1.8% (n = 5,900); binding response (% of control), % at 10 µM;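 active = binding response below 72% of control, or above a set upper limit, though filed actives all read lower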;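 also: 100% = DMSO only wells and 0% = binding blocked by excess unlabeled MEK5; lower values mean stronger disruption of MEK5 binding to MEKK3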
Active calls of the source: *; u = inconclusive; x = no result shown; ! = repeats disagree; [ ] = remark or other dose. Shown are actives, neighbours in structure and some others; about 2.3% of the full set was active somewhere.

SMILES	UBC13 inh	MEKK2 mut-MEK5	MEKK3 PB1 HTS	MEKK2wt PB1 HTS	MEKK2wt confirm	MEKK2mut confirm	MEKK3 confirm
COc1ccccc1CCNC(=O)CSc1ccc(-c2cccs2)nn1	-16.4	8.0	61.0*[inhibitor]	99.0	100.0	-1.0	105.0
CCN1/C(=C/C(C)=C/c2sc3ccccc3[n+]2CC)Sc2ccccc21	-250.6	-46.0	25.0*[inhibitor]	1.0*[inhibitor]	2.0*[inhibitor]	-39.0	44.0*
COc1ccc(NC(=O)Cn2ccc(C(F)(F)F)n2)cc1S(=O)(=O)N1CCOCC1	-11.4	x	x	x	x	x	x
NC(=O)c1ccc(-n2nnnc2SCC(=O)Nc2ccccc2)cc1	-10.5	2.0	105.0	104.0	x	x	x
CCCN1C2CCCC1CC(NC(=O)NC1CCCCC1)C2 (centres undefined)	5.5	-14.0	2.0*[inhibitor]	2.0*[inhibitor]	101.0	2.0	100.0
CN(C)c1ccc(/C=C2/C=C(c3ccc4c(c3)CCCC4)OC2=O)cc1	-204.9	-8.0	73.0*[inhibitor]	68.0	81.0	-1.0	83.0
COCCNC(=O)CN(C)S(=O)(=O)c1ccc2c(c1)OCCO2	0.2	-14.0	7.0*[inhibitor]	11.0*[inhibitor]	104.0	3.0	106.0
CCCN1CCN(CCCNC(=O)c2cc3c(=O)[nH]c4ccc(C)cc4c3s2)CC1	17.8	-9.0	67.0*[inhibitor]	75.0	108.0	-4.0	101.0
CCCC1O[C@@H]2C[C@H]3[C@@H]4CCC5=CC(=O)C=C[C@]5(C)[C@H]4[C@@H](O)C[C@]3(C)[C@]2(C(=O)CO)O1 (some centres undefined)	-14.7	2.0	70.0*[inhibitor]	103.0	103.0	0.0	103.0
CNC(=S)N/N=C(\C)c1ccccc1	1.3	28.0	132.0*	128.0	109.0	2.0	103.0
COc1cc(/C=N/Nc2nc(N3CCCC3)nc(N3CCCC3)n2)ccc1OCc1ccccc1F	-5.1	-23.0	74.0	88.0	x	x	x
COc1ccccc1CNC(=O)COC(=O)Cc1ccc(Cl)cc1	-15.1	13.0	107.0	115.0	x	x	x
COc1ccc(C2C=C(C34CC5CC(CC(C5)C3)C4)NC(=S)N2)cc1 (centres undefined)	1.2	-3.0	94.0	96.0	x	x	x
NS(=O)(=O)c1ccc(NC(=O)c2c(F)cccc2Cl)cc1	-8.1	26.0	131.0*	130.0	106.0	-4.0	104.0
COc1cccc(CNC(=O)c2cc(=O)[nH]c3ccc(S(=O)(=O)N4CCOCC4)cc23)c1	2.2	x	x	x	x	x	x
O=C(NCc1ccc2c(c1)OCO2)C1CCC(=O)N1C1CCCC1 (centres undefined)	-6.0	0.0	100.0	103.0	x	x	x
CC(C)COC(=O)c1ccc(N2C(=O)c3ccccc3C2=O)cc1	6.1	-45.0	5.0*[inhibitor]	7.0*[inhibitor]	99.0	6.0	103.0
COc1ccc(N2CCN(CCCNC(=O)Cn3c(=O)c4cccn4c4cccnc43)CC2)cc1	9.9	11.0	102.0	138.0*	143.0	29.0	99.0
COc1ccc(OCC(O)Cn2c(N)nc3c2c(=O)[nH]c(=O)n3C)cc1 (centres undefined)	8.9	-6.0	91.0	91.0	x	x	x
O=C(O)c1ccc(/C=N/NC(=O)C2CC2(c2ccccc2)c2ccccc2)cc1 (centres undefined)	-23.4	5.0	153.0*	117.0	95.0	-7.0	98.0
O=C(O)C(Cc1ccccc1)N1C(=O)c2cccc3cccc(c23)C1=O (centres undefined)	-9.4	-7.0	94.0	93.0	x	x	x
CC(Cc1ccccc1)NC(=O)/C=C/c1ccc([N+](=O)[O-])cc1 (centres undefined)	-24.5	1.0	150.0*	108.0	101.0	-2.0	102.0
CCN1CCN(CCCNC(=O)c2ccc3c(c2)NC(=O)c2ccccc2S3)CC1	36.3	7.0	98.0	112.0	x	x	x
COc1ccc(/C=C/C(=O)NCCn2c(C)cc3ccccc32)cc1OC	4.0	5.0	67.0*[inhibitor]	83.0	110.0	11.0	103.0
COc1ccc(Nc2nc(N3CCCCC3)c3ccccc3n2)cc1	30.8	14.0	106.0	136.0*	158.0	36.0	112.0
SMILES	UBC13 inh	MEKK2 mut-MEK5	MEKK3 PB1 HTS	MEKK2wt PB1 HTS	MEKK2wt confirm	MEKK2mut confirm	MEKK3 confirm
C#CCOCCOCCOCCNc1nc(N2CCN(C(=O)CCCCCCCCCCNC(=O)[C@@H](CCSC)n3cc(CCO)nn3)CC2)nc(N2CCN(C(=O)CCCCCCCCCCNC(=O)[C@H](CCSC)n3cc(CCO)nn3)CC2)n1	28.4	x	x	x	x	x	x
CCOc1cc(NS(=O)(=O)c2ccc(NC(C)=O)cc2)c(OCC)cc1NC(=O)c1cccs1	-7.3	-1.0	100.0	100.0	x	x	x
c1ccn(-c2ccc(-c3ccn[nH]3)cc2)c1	-3.0	-5.0	99.0	95.0	x	x	x
O=C(CN1CCOCC1)Nc1cccc(C(=O)Nc2cccc(C(F)(F)F)c2)c1	-2.6	4.0	106.0	115.0	x	x	x
COc1cc(/C=C(/C#N)C(=O)Nc2ccc(C)cc2)ccc1Oc1nc(Cl)ncc1F	u	-1.0	81.0	96.0	x	x	x
C#CCOCCOCCOCCNc1nc(N2CCOCC2)nc(N2CCN(C(=O)[C@H](C)n3cc(CCCN=C(N)N)nn3)CC2)n1	11.3	5.0	1.0*[inhibitor]	2.0*[inhibitor]	107.0	2.0	98.0
Cc1nccn1CCC(=O)Nc1ccc(Cl)cc1	1.6	1.0	102.0	101.0	x	x	x
CC(=O)Nc1ccc(NC(=O)COc2cccc3c2OC(C)(C)C3)cc1	1.7	-2.0	102.0	104.0	x	x	x
CCC(C(=O)NC(C)(C)C)N(Cc1cccs1)C(=O)CNS(=O)(=O)c1ccccc1 (centres undefined)	-13.5	29.0	132.0*	118.0	97.0	-8.0	100.0
O=c1nc(Nc2ccc(Br)cc2)sc2ccc([N+](=O)[O-])cc12	-13.8	9.0	118.0	100.0	x	x	x
Cc1cc2oc(=O)cc(CSc3nnc(-c4cccs4)o3)c2cc1C(C)C	2.8	0.0	134.0*	99.0	96.0	-3.0	101.0
CCOc1ccccc1CN1CCN(Cc2c[nH]c3ccccc23)CC1CCO (centres undefined)	9.5	20.0	113.0	134.0*	126.0	19.0	108.0
Cc1cc(F)ccc1S(=O)(=O)Nc1ccccc1C(=O)Nc1ccccc1-c1nc2ccccc2[nH]1	26.3	1.0	134.0*	122.0	109.0	0.0	99.0
CCN(CC)CCNC(=O)c1ccc(NC(=O)c2cccc(S(=O)(=O)N3c4ccccc4CC3C)c2)cc1 (centres undefined)	43.4	37.0*	105.0	174.0*	135.0	20.0	108.0
COc1cc(CC(=O)OCC(=O)NCC(C)C)cc(OC)c1OC	0.4	-4.0	106.0	102.0	x	x	x
Cc1cc(NS(=O)(=O)c2ccc(NC(=O)CSc3nnc(-c4ccco4)n3N)cc2)nc(C)n1	-5.2	19.0	99.0	114.0	x	x	x
CCCOc1ccc(C2NC(=O)NC2=O)cc1 (centres undefined)	0.4	8.0	123.0*	120.0	108.0	3.0	108.0
Cc1cnc(NC(=O)C(C)N2CCN(C)CC2)s1 (centres undefined)	-7.9	-3.0	100.0	99.0	x	x	x
CCCCNC(=O)[C@@H]1CSC2c3ccccc3C(=O)N21 (some centres undefined)	x	3.0	100.0	101.0	x	x	x
O=c1cc(CSc2ccc(Cl)cc2)nc(-c2ccncc2)[nH]1	-5.7	-5.0	102.0	100.0	x	x	x
O=C(Cc1cccc2ccccc12)N/N=C/c1ccncc1	2.5	-7.0	100.0	97.0	x	x	x
CCCc1cnc(NCCNCC(O)COc2ccc(Cl)c(Cl)c2)nc1 (centres undefined)	16.3	31.0	106.0	144.0*	109.0	1.0	102.0
